# Assay outcomes as filed in PubChem BioAssay.
# PLK1 kinase inh: inhibitors of human PLK1 kinase. recombinant PLK1 kinase, TR-FRET peptide phosphorylation. inhibition, % at 10 µM. 0.53% of 97,000 active. AID 619;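 active = inhibition of 50% or more in the single-concentration screen; inactive = inhibition below 50%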;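 also: 0% = DMSO max control and 100% = H-89 dihydrochloride min control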
# PLK1 PBD inh: Plk1 (human) PBD binding inhibition | Plk1 PBD phosphopeptide binding, fluorescence polarization | inhibition, %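 (tested at about 20 µM)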 | 0.13% of 97,000 active | AID 693; in the data active = inhibition above about 34%, passing the limit was not always enough
# sEH act: increases human soluble epoxide hydrolase activity | P34913 | purified human sEH enzymatic activity, activator screen | activation, % at 2 µM | 0.04% of 91,000 active; in the data active = activation above about 37%
# Target sequence (P34913 whole entry, looked up): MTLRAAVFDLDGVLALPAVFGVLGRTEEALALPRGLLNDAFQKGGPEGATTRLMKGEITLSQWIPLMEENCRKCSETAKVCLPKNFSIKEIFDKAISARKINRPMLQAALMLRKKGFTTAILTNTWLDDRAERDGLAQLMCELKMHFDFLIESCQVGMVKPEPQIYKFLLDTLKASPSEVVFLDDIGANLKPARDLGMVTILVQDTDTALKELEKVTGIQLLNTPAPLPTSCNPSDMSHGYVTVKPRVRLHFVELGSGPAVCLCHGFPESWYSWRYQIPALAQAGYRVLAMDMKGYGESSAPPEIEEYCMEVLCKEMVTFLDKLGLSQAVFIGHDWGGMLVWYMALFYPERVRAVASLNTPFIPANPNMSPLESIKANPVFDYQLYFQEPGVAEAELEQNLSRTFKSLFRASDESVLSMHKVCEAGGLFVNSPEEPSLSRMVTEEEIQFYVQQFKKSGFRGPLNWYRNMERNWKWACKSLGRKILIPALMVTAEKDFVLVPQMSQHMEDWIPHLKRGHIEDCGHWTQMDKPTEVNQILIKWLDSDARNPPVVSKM
# sEH inh: inhibitors of human soluble epoxide hydrolase | P34913 | recombinant human sEH enzymatic activity assay | inhibition, % at 2 µM | 0.34% of 91,000 active | AID 707; in the data active = inhibition above about 80%
# Pyk2 oligo antag: Pyk2 (human) oligomerization antagonism. 0.83% of 99,000 active. Q293 cells, Pyk2 FERM NanoBiT luminescence; active compounds read low. AID 1347419. z-score (the deposit names both 25 µM and 10 µM). Q14289;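 active = Z-score of -3 or lower, scaled per plate to the spread of control and sample wells; inactive = z-score above -3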;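 also: negative z-score means lost luminescence so less FERM oligomerization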
# Active calls of the source: *; · = no result given. Hits are enriched below; roughly 1.6% of the tested compounds scored in any of these assays.
SMILES,PLK1 kinase inh,PLK1 PBD inh,sEH act,sEH inh,Pyk2 oligo antag
N#Cc1c2n(c3c(=O)n(Cc4ccc(Cl)cc4)cnc13)CCCC2,-3,-15,8,-10,-3.5*
Cn1c(SCC(=O)Nc2ccc(N3CCOCC3)cc2)nnc1-c1ccccc1,-12,-10,22,-22,0.6
CCN(CC)S(=O)(=O)c1ccc(NC2c3ccccc3C(=O)N2Cc2ccc3c(c2)OCO3)cc1 (stereo unspecified),66*,9,·,·,·
O=C(NCCSCc1ccco1)Nc1cccc(Cl)c1,-11,3,-80,80*,-0.59
COc1ccccc1NC(=O)Cn1c(=O)n2nc(C)nc2c2ccccc21,3,9,·,·,·
O=C(NN=C1C2CC3CC(C2)CC1C3)c1cc(Cl)ccc1O,-28,-14,8,-8,0.34
CCCc1ccc(Oc2c(-c3ccc(O)c(C)c3O)n[nH]c2C)cc1,·,·,·,·,-1.1
CCCCc1c(CCC)c(=N)c2ccccc2n1C,-1,-21,6,-5,1.1
COc1cc(/C=C2\SC(=S)N(Nc3ncc(C(F)(F)F)cc3Cl)C2=O)ccc1O,-12,-162,-8,8,-3.1*
Cc1ccc(NC(=O)c2cc([N+](=O)[O-])ccc2NCc2cccnc2)cc1Cl,-11,16,0,-1,-3.7*
CC(Cc1cccs1)NC(=O)Nc1cccc(Cl)c1 (stereo unspecified),-4,-12,-85,84*,0.47
O=c1cc(N2CCOCC2)[nH]c(=O)n1Cc1ccc(F)cc1,69*,-17,·,·,·
N#Cc1c(N)oc(-c2ccc3c(c2)OCO3)c1-c1ccc2c(c1)OCO2,-9,-36,0,2,-1.4
CCOC(=O)c1ccc(NC(=O)CN(c2ccc(C)cc2)S(=O)(=O)c2c(C)n[nH]c2C)cc1,-6,16,-14,17,-3.4*
O=C(CC1NCCNC1=O)Nc1ccc2c(c1)OCO2 (stereo unspecified),-2,-1,-2,1,1.2
c1cncc(-c2nnc(-c3cccnc3)nn2)c1,-14,11,4,-6,0.33
CCC(=O)c1cc(F)c(N2CCN(S(=O)(=O)c3ccc(C)cc3)CC2)cc1C,-17,13,-8,9,-1.3
O=C(CCCN1C(=O)c2ccccc2C1=O)Nc1ccc(S(=O)(=O)N2CCCCC2)cc1,-14,-11,-89,89*,-0.18
O=S(=O)(c1ccccc1)N1CCN(c2cc(-c3ccccc3)nc3ncnn23)CC1,-9,-26,-2,4,-3.8*
Cc1ccc(C)c(N(C(=O)Cn2nnc(-c3cccs3)n2)C(C(=O)NC2CC2)c2ccc(C)o2)c1 (stereo unspecified),-12,7,-8,8,-4.3*
Cc1cc(Cl)ccc1NC(=O)NC1CCN(S(=O)(=O)c2ccc(F)cc2)CC1,-15,17,-41,41,-1.3
COc1c(S(=O)(=O)N2CCCCC2)ccc2c(S(=O)(=O)N3CCCCC3)cccc12,-15,-16,-4,7,-3.5*
FC(F)(F)c1ccc(Cl)c(NC(=S)NC2CC2)c1,·,·,·,·,0.38
O=C(NCc1ccco1)C1Cc2ccccc2CN1S(=O)(=O)c1ccccc1F (stereo unspecified),-10,-15,-5,6,-0.26
Clc1cccc(CSc2nnc(-c3sccc3-n3cccc3)o2)c1,-6,-20,4,-7,-3.2*
SMILES,PLK1 kinase inh,PLK1 PBD inh,sEH act,sEH inh,Pyk2 oligo antag
COc1ccccc1-n1c(SCC(=O)NC2CCCC2)nc2cccnc21,-6,-21,-8,5,-0.49
CC(=O)Oc1ccc2ccccc2c1C(NC(=O)Cc1ccccc1)c1ccccc1 (stereo unspecified),-8,28,-6,5,-4*
O=C(CCCOc1ccc(Cl)cc1Cl)N/N=C\C1CCCCC1,-2,-45,-98,99*,1.1
COc1cccc2cc(C(=O)N3CCc4ccccc43)c(=O)oc12,2,-12,-3,2,-3*
Cc1ccc(OCC(=O)Nc2ccc([N+](=O)[O-])cn2)cc1C,-7,-8,-5,8,1.9
O=C(c1cc(C2CC2)nc2ccc(Br)cc12)N1N=C(C(F)F)CC1(O)C(F)F (stereo unspecified),-12,-13,4,1,-3.3*
COc1ccc(OC)c(C(=O)c2ccc(C(=O)N3CCCCC3)cc2)c1,-8,-22,1,-2,0
O=C(COC(=O)c1ccccc1NC(=O)c1ccco1)Nc1ccc2c(c1)OCO2,-9,0,·,·,-3.8*
CC(C)C(CO)NC(=O)CC(=O)NC(CO)C(C)C (stereo unspecified),-4,-9,24,-21,1.1
Cc1cccc(C)c1N1CCN(c2ccc3nnc(C(F)(F)F)n3n2)CC1,2,-6,5,-2,-2.2
